# Experimental data taken from PubChem BioAssay (Tox21).
# Results filed as inconclusive are left out. Active and inactive are the calls of the source. The call rests on the fitted dose curve; in most records, active means well fitted cell-killing curve with a large enough effect in the repeat runs; inconclusive means weak or mixed curves, or effect the other way; inactive means flat fitted curve, though single readings scatter.
# Experiment: cAMP Responsive Elements (CRE) small molecule agonists, cell-based qHTS assay: qHTS cell viability counter screen (AID 2060914); further: nearly all actives have a fitted effect of over 50% in size
# Settings: CRE-bla HEK293T viability, CellTiter-Glo luminescence, 5 h; series mostly up to 92.4 µM; activity change, negative = cytotoxicity: at the top concentration
# Summary of the method: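 Cytotoxicity counter screen multiplexed with the CRE-bla reporter assay in HEK 293T cells: 3 h compound exposure at 37 °C, followed by CellTiter-Glo luminescence measured in the same wells.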
# On the % scale 0 is the no-effect control and ±100 the full control effect; potency means the concentration at half of the fitted maximal effect.
Compound,"activity change, negative = cytotoxicity",Potency
CCN(CC)Cc1nccn1-c1ccc([N+](=O)[O-])cc1C(=O)c1ccccc1Cl,0.724% [at 42.5 µM] (inactive),–
CC(C)CC#N,3.7% (inactive),–
COc1ccc(C=O)cc1,–,inactive
O=[N+]([O-])c1cc(C(F)(F)F)c(Cl)c([N+](=O)[O-])c1Nc1ncc(C(F)(F)F)cc1Cl,–,77 µM (active)
O=C(Cl)CCl,0.586% (inactive),–
[Cl-].[Cl-].[Sn+2],6.6% (inactive),–
CC(C)N(Cc1ccccc1)C(=O)C(C)(C)C,1.05% (inactive),–
O=Cc1ccco1,–,inactive
COCCC#N,24.8% (inactive),–
C[N+](=O)[O-],-2.67% (inactive),–
N#CC(Cl)Cl,1.87% (inactive),–
ClP(Cl)(Cl)(Cl)Cl,-25.7% (inactive),–
Cc1ncc(CNC(=O)N(CCCl)N=O)c(N)n1,7.3% [at 42.5 µM] (inactive),–
CC1C(=O)C[C@]2(C(C)C)C[C@H]12 (stereo not given in full),-1.17% (inactive),–
CC(=O)[O-].CC(=O)[O-].O.O.[Cd+2],-14.4% (inactive),–
C/C=C/C=O,2.22% (inactive),–
CC(CC(C#N)(c1ccccc1)c1ccccc1)N(C)C (stereo not given),-5.79% (inactive),–
CCOC(=O)c1ccccc1N,6.71% (inactive),–
CNC(=O)O/N=C(/CSC)C(C)(C)C,2.24% (inactive),–
CC(C)=CCOc1c2occc2cc2ccc(=O)oc12,-5.24% [at 42.5 µM] (inactive),–

Compound,"activity change, negative = cytotoxicity",Potency
OCCSCSCCO,1.37% (inactive),–
N#Cc1ccccc1N,-12.1% (inactive),–
Cc1ccc(N)c(C)c1,–,inactive
Cc1nc(N(C)C)nc(OC(=O)N(C)C)c1C,1.8% (inactive),–
[Cl-].[Cl-].[Cl-].[Yb+3],13.6% (inactive),–
CCOP(=O)(OCC)SCCSCC,–,inactive
CC(=O)[O-].CC(=O)[O-].CC(=O)[O-].[Sb+3],-8.91% [at 3.27 µM] (inactive),–
C[N+](C)(C)CCCl,1.28% (inactive),–
CCSC(=O)N(CC)C1CCCCC1,13.1% (inactive),–
CC(C)(OOC(C)(C)c1ccccc1)c1ccccc1,–,inactive
O=S(=O)(c1ccc(Cl)cc1)c1cc(Cl)c(Cl)cc1Cl,–,inactive
COC(=O)NC(=S)Nc1ccccc1NC(=S)NC(=O)OC,–,inactive
CC(C)O.CC(C)O.OCCN(CCO)CCO.OCCN(CCO)CCO.[Ti],-0.956% (inactive),–
CN1COCN(Cc2cnc(Cl)s2)/C1=N\[N+](=O)[O-],-5.64% (inactive),–
Nc1ccc([N+](=O)[O-])cc1Cl,0.829% (inactive),–
CSC(C)(C)/C=N/O,-13.1% (inactive),–
CCCCC(CC)COC(=O)c1ccc(C(=O)OCC(CC)CCCC)c(C(=O)OCC(CC)CCCC)c1 (stereo not given),–,inactive
c1ccc(Nc2ccc3ccccc3c2)cc1,-24.5% (inactive),–
Cc1ccccc1[N+](=O)[O-],–,inactive
N#Cc1cccc(C#N)c1,–,inactive
